Our source for the Percent Effect values is ChEMBL document CHEMBL3988442, “University of Dundee, Small-Polar-MMV Screening Library” (2021).

For some of these results: Measured potencies and affinities stand elsewhere.

Common to all, as to design: scale not given: direction of the effect not stated beside the values
In experiment [1] the target is Protein translocase subunit SecA (Escherichia coli (strain K12)) (UniProt P10408). In words: Assay to Identify E. coli SecA ATPase Inhibitors. The experiment is classed as functional. Conditions: 30 µM.
Chain of Protein translocase subunit SecA (Escherichia coli (strain K12)) (P10408 whole entry): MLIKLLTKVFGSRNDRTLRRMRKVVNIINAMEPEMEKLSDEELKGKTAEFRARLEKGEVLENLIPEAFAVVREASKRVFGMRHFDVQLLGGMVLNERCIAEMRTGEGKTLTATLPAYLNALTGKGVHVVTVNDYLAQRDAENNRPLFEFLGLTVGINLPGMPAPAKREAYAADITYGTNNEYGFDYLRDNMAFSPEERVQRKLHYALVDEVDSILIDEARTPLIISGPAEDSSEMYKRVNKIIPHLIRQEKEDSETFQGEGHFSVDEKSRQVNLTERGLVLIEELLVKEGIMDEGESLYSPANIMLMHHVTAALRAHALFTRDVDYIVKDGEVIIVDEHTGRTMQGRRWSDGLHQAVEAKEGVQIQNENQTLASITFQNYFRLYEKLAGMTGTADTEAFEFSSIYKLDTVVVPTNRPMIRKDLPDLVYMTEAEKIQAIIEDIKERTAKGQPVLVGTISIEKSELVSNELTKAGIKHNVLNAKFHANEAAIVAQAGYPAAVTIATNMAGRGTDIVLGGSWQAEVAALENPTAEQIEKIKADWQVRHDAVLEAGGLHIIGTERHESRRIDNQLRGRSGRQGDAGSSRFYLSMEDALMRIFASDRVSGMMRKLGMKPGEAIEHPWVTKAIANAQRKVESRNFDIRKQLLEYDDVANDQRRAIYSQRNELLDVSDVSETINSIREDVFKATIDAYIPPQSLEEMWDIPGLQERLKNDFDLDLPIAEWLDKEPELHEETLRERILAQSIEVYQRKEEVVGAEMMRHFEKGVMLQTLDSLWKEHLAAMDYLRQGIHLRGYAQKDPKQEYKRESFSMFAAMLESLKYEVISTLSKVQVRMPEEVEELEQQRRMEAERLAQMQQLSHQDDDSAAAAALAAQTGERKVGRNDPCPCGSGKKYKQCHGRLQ
In experiment [2] the target is T1, Ubiquitin-activating enzyme e1, putative (Leishmania donovani (strain BPK282A1)) (UniProt E9BSI1).
T1 sequence (whole entry): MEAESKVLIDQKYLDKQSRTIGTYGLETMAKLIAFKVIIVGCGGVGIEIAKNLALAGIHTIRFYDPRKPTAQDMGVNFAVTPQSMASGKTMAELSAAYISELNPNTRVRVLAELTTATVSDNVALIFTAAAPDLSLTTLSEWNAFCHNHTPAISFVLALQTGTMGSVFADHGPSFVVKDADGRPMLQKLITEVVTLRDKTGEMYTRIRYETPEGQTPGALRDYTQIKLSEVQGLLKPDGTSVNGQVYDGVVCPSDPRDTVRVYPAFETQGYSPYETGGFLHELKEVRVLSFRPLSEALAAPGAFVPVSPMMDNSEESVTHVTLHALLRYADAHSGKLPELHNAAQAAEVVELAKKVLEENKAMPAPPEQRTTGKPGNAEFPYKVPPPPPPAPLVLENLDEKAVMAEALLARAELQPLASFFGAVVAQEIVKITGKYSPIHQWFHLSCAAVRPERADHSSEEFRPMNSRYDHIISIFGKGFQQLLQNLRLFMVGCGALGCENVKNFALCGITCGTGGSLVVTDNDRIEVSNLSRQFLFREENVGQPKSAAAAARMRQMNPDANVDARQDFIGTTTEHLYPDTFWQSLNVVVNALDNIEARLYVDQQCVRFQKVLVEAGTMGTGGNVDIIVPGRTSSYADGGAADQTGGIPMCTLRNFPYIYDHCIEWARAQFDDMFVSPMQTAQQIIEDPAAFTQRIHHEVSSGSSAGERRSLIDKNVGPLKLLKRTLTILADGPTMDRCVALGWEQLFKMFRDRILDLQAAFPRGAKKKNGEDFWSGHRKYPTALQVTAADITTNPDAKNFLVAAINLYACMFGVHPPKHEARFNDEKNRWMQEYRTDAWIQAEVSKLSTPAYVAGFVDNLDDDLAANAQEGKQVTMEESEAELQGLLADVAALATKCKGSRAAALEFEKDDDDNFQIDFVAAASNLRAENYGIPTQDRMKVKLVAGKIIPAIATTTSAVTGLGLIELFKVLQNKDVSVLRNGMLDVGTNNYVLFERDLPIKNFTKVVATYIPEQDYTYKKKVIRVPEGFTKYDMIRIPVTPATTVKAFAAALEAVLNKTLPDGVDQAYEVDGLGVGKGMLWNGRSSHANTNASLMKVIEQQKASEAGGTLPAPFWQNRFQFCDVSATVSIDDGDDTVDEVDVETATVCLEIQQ
As to the kind of experiment: Leishmania donovani Ubiquitin Activating Enzyme (LdE1). The experiment is classed as functional. Particulars: 30 µM.

The target of experiment [3] is AMP-activated protein kinase, AMPK (Homo sapiens) (UniProt P54646+O43741+P54619+Q9UGJ0+Q9Y478+Q13131+Q9UGI9). As to the kind of experiment: AMP-dependent Kinase enzyme assay. An in vitro enzyme assay that detects ADP turnover that is directly proportional to AMPK activity. This uses naive AMPK that is activated during the assay with MK-8722. The experiment is classed as functional. Particulars: 30 µM.

The target of experiment [4] is Sialic acid-binding Ig-like lectin 9 (Homo sapiens) (UniProt Q9Y336). As to the kind of experiment: Hs-Siglec9 ALPHAscreen SOP 20170721. Particulars: 10 µM. (Alpha assays give light when donor and acceptor beads are brought close together.)
Chain of Sialic acid-binding Ig-like lectin 9 (Homo sapiens) (Q9Y336 whole entry): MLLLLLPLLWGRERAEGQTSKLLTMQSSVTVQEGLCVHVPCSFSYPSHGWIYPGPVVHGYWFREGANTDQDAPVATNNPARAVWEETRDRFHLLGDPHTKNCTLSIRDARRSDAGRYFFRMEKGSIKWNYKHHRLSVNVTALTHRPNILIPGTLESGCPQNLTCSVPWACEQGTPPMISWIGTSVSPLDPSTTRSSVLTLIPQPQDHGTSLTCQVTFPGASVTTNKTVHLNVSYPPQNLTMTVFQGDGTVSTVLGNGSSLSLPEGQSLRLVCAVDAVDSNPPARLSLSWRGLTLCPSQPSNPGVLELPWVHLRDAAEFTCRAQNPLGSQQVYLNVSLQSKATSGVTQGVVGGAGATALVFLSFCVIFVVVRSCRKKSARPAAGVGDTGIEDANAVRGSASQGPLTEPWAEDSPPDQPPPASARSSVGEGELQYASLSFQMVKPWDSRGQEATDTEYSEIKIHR
Experiment [5] has as its system Trypanosoma cruzi. As to the kind of experiment: Trypanosoma cruzi phosphomannomutase and mannose-1-phosphate guanylyltransferase assay. Conditions: 10 µM. The experiment is classed as functional.
In experiment [6] the target is T2, Arginase-2, mitochondrial (Homo sapiens) (UniProt P78540).
T2 sequence (whole entry): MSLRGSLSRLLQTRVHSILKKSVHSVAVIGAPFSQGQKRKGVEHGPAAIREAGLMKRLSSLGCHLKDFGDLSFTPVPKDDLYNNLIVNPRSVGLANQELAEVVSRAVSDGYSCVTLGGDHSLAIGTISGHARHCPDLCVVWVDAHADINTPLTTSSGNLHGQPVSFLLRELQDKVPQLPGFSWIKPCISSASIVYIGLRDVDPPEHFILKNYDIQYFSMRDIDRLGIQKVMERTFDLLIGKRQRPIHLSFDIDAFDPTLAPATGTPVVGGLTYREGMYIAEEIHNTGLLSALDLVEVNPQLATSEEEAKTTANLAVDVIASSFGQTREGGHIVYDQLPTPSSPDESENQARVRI
In words: in vitro enzyme assay to detect the production of urea directly proportional to the activity of Arginase II. Note: in the data most compounds retested in dose-response had high values. In kind it is functional. Particulars: 33.3 µM.

Experiment [7] has as its target T3, Proteasome subunit beta (Trypanosoma cruzi) (UniProt O96673).
T3 sequence (whole entry): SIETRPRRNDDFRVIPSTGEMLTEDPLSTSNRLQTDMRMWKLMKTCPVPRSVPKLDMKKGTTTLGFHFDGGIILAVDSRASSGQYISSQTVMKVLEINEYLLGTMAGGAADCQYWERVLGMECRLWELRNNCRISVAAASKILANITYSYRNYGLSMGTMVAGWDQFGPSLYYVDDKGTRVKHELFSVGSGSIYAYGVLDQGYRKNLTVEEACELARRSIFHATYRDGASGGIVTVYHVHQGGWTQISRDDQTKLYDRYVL
In words: Trypanosoma cruzi proteasome chymotrypsin-like activity (TcProtChymo) assay. Note: in the data most compounds retested in dose-response had high values. In kind it is functional. Particulars: 9.37 µM.

The species entered for experiment [8] is Homo sapiens. In words: To identify inhibition of the IFN signalling (Jak-Stat) pathway via expression of an eGFP reporter gene under the control of an IFN-stimulated response element (ISRE) containing MxA promoter. The experiment is classed as functional. Conditions: 30 µM. Background: Reporter assays use an easily measured gene product as a stand-in for the process of interest.

For experiment [9], the target named is T4, Tyrosyl-tRNA synthetase, putative (Trypanosoma cruzi (strain CL Brener)) (UniProt Q4DSP6).
T4 sequence (whole entry): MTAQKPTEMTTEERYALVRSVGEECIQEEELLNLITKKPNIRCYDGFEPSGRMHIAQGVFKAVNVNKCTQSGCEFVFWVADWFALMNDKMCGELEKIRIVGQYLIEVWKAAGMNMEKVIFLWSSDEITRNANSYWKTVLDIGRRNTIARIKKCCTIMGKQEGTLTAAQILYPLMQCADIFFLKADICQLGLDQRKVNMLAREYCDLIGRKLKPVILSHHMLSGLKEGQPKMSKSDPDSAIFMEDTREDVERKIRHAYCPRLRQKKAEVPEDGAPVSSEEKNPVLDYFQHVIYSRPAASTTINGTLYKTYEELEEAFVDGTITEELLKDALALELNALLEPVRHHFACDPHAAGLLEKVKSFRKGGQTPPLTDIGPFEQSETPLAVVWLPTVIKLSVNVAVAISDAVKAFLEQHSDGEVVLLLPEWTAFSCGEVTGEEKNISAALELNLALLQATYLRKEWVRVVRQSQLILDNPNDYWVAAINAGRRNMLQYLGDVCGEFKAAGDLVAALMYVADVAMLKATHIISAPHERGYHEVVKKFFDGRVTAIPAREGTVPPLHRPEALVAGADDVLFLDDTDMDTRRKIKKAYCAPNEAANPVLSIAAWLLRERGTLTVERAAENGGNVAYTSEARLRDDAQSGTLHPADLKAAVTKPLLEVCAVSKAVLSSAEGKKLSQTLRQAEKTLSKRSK
As to the kind of experiment: Trypanosoma cruzi tyrosyl tRNA synthetase (TcYRS) _High Tyrosine SOP. Note: in the data most compounds retested in dose-response had high values. The experiment is classed as functional. Particulars: 30 µM.

Experiment [10] addresses T4, Tyrosyl-tRNA synthetase, putative (Trypanosoma cruzi (strain CL Brener)). In words: Trypanosoma cruzi tyrosyl tRNA synthetase (TcYRS) SOP. Conditions: 30 µM. The experiment is classed as functional.
Experiment [11] deals with Chromo domain-containing protein 1 (Saccharomyces cerevisiae (strain ATCC 204508 / S288c) (Baker's yeast)) (UniProt P32657). As to the kind of experiment: ScCHD-1 Enzyme Inhibition Assay. Note: in the data most compounds retested in dose-response had high values. The experiment is classed as functional. Conditions: 30 µM.
Chain of Chromo domain-containing protein 1 (Saccharomyces cerevisiae (strain ATCC 204508 / S288c) (Baker's yeast)) (P32657 whole entry, the tested form may be a part): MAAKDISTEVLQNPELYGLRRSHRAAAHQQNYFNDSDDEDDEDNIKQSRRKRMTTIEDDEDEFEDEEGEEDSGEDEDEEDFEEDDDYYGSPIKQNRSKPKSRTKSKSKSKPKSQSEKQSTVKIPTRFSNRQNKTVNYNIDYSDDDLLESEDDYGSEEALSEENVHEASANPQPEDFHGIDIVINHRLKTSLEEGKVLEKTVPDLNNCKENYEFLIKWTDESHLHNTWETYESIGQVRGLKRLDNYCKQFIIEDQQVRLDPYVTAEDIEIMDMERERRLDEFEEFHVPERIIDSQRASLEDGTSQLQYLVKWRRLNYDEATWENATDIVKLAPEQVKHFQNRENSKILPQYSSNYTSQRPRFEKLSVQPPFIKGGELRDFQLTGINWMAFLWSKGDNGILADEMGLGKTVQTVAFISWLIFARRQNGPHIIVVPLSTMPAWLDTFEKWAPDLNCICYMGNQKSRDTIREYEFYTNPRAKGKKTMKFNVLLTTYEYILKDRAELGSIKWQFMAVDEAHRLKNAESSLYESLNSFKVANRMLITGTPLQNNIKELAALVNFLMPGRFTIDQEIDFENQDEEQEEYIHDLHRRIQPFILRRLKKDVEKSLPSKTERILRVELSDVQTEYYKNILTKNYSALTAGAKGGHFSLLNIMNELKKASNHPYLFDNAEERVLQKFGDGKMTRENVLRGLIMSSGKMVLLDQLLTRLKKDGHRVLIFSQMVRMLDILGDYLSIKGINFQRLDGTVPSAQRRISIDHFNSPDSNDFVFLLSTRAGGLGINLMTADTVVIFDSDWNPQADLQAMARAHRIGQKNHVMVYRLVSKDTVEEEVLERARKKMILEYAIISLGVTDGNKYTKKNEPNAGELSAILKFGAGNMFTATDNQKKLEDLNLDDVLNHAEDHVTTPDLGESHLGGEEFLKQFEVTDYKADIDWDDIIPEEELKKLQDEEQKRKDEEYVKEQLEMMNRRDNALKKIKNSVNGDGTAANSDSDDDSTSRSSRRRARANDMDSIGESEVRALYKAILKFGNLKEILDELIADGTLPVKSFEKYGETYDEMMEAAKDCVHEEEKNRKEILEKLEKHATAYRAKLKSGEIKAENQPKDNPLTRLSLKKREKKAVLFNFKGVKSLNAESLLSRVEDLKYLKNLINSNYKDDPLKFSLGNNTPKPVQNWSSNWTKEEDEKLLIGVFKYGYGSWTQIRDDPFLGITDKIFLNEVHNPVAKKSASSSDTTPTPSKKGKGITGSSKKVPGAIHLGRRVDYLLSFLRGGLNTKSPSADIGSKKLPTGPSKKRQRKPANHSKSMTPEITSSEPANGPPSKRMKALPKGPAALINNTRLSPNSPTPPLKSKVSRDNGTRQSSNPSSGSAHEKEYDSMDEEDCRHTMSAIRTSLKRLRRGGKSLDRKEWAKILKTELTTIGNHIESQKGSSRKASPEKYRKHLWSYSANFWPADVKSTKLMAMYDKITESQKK

With `CC1=Nc2c(c(=O)[nH]n2C2CCOCC2)C(c2cccc(Br)c2)S1` (stereo unspecified), the Percent Effect was -5.02% in [1]; 12% in experiment [2]; -9.43% in experiment [3]; -0.93% in [4]; 1.97% in [5]; 82.6% in experiment [6]. For the same molecule, the Percent Effect was 14.1% in experiment [7]; 30.4% in experiment [8]; 9.52% in [9]; 20.5% in experiment [10]; -11.4% in [11].
As to `Cc1cc(C)n(CC2CCCN2C(=O)c2cc[nH]n2)n1` (stereo unspecified), the Percent Effect in [1] is -7.68%; in experiment [2], 16.5%; in experiment [3] it was -4.09%; in experiment [4] it was -3.12%; in experiment [5] it was 0.923%; in experiment [6] it was 0.215%. In addition, the Percent Effect was 8.58% in experiment [7]; -2.4% in experiment [8]; 7.29% in experiment [9]; 17.7% in experiment [10]; -34.4% in experiment [11].
`COCCN1CCC2(CC1)CN(C(=O)N(C)C)c1ccc(C)cc12`: the Percent Effect in [1] is -5.7%; in experiment [2] it was 5.41%; in experiment [3], -1.76%; in experiment [4] it was -3.94%; in experiment [5], -3.62%; in [6], 2.23%. In addition, the Percent Effect in experiment [7] is 6.83%; in [8], 12.1%; in experiment [9] it was 0%; in experiment [10], 5.13%; in experiment [11], 0.0767%.
For `O=C1COC2(CCN(Cc3ccoc3)CC2)CN1c1ccsc1`, the Percent Effect in experiment [1] was 0.00228%; in [2], 18.7%; in [3], 6.94%; in experiment [4] it was -2.69%; in experiment [5], -0.591%; in experiment [6], 1.63%. Moreover, the Percent Effect in [7] was 14.4%; in experiment [8], -27.3%; in experiment [9], 7.45%; in [10] it was 11.5%; in experiment [11] it was -2.01%.
Consider `N#Cc1cccc(S(=O)(=O)NC2CCN(Cc3ccccc3)C2=O)c1` (stereo unspecified), for which the Percent Effect in experiment [1] is -2.71%; in experiment [2], 12.7%; in [3], 0.264%; in [4], 4.28%; in experiment [5] it was -4.44%; in experiment [6], -6.84%. For the same molecule, the Percent Effect in [7] is 2.21%; in [8], 1.05%; in experiment [9], 3.45%; in experiment [10], 11.4%; in [11] it was -7.32%.
In the case of `O=C(c1ccc(Cl)o1)N1CCCN(Cc2cscn2)CC1`, the Percent Effect is -5.01% in experiment [1]; 15.6% in [2]; -7.43% in [3]; -4.3% in experiment [4]; 4.02% in experiment [5]; -2.74% in experiment [6]. The Percent Effect in experiment [7] was 16.1%; in [8], 0.576%; in experiment [9], 6.67%; in experiment [10], 14.1%; in [11] it was -17.3%.
On to `CC(C)C(Sc1nnnn1C1CC1)C(=O)NCc1cccnc1` (stereo unspecified), for which the Percent Effect was -3.26% in [1]; 5.2% in experiment [2]; 3.52% in experiment [3]; -3.03% in experiment [4]; -5.24% in [5]; 17.8% in [6]. Also, the Percent Effect in [7] is 13.3%; in experiment [8], 27.7%; in [9], 6.8%; in experiment [10], 19.5%; in experiment [11], -3.93%.
`COc1cccc(-n2c(C)cc(C(=O)O)c2C)c1`: the Percent Effect in experiment [1] was -4.92%; in experiment [2], 20.2%; in [3] it was -3.83%; in experiment [4] it was -8.51%; in experiment [5], -6.52%; in experiment [6] it was 2.28%. Further, the Percent Effect in [7] was 10.7%; in experiment [8] it was 31.6%; in [9] it was -0.493%; in experiment [10], 3.8%; in [11], -2.26%.
For the molecule `Cc1ccc2cc(CNCCCO)c(=O)[nH]c2c1`, the Percent Effect in [1] is 2.35%; in experiment [2] it was 9.46%; in experiment [3], 7.11%; in experiment [4] it was -4.27%; in experiment [5], -5.34%; in experiment [6] it was 4.41%. Also, the Percent Effect was 5.15% in [7]; 8.44% in experiment [8]; 1.07% in [9]; 9.09% in experiment [10]; -13.8% in [11].
As for `CNC(=O)CC1CCN(Cc2nc(-c3ccc(SC)cc3)oc2C)CC1`, the Percent Effect in [1] is -7%; in [2], 2.7%; in experiment [3] it was -0.898%; in experiment [4] it was 2.66%; in experiment [5], -2.7%; in experiment [6], -0.952%. The Percent Effect in experiment [7] was 11.7%; in experiment [8], 13.2%; in experiment [9], 7.94%; in experiment [10], 0%; in [11], -2.7%.
As for `CCOCC(O)CN1CCN(C(=O)c2cnc3n[nH]c(C)c3c2)CC1` (stereo unspecified), the Percent Effect in experiment [1] is -4.29%; in experiment [2], 10.5%; in [3] it was 1.79%; in [4], 1.55%; in [5], 5.7%; in experiment [6] it was 1.44%. Moreover, the Percent Effect is 8.54% in experiment [7]; 10.1% in [8]; 7.39% in experiment [9]; 16.1% in experiment [10]; -0.703% in experiment [11].
